Screening data deposited in PubChem by National Center for Advancing Translational Sciences (NCATS).
Hits are enriched below; roughly 18% of the tested compounds scored in any of these assays.
TDP1 block = inhibitors of human tyrosyl-DNA phosphodiesterase TDP1. hit rate 0.28% among 350,000. recombinant TDP1, AlphaScreen DNA substrate cleavage. Q9NUW8. Potency, µM (series often up to 130 µM), for the others: at the highest dose activity change, negative = inhibition, most hits filed as inhibitors; note: nearly all actives have a fitted effect of over 40% in size
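E. coli-derived human Tdp1, 1 nM final. Cpd preinc 15 min RT; substrate 15 nM final, 5 min RT; AS bead mix 10 ug/ml final, 10 min RT. Signal loss = tyrosine-FITC cleavage. No-enzyme wells = max signal.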
DT40 TDP1 no CPT = qHTS for Inhibitors of human tyrosyl-DNA phosphodiesterase 1 (TDP1): qHTS in cells in absence of CPT | Potency, µM (highest dose often 46.2 µM), inactives show top-dose activity change, negative = growth inhibition, actives largely listed as inhibitors | DT40 Tdp1-/- hTDP1 cells, no CPT, ATP luminescence, 48 h | hit rate 15% among 420,000 | AID 686978, 2013; note: nearly all actives have a fitted effect of over 55% in size
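No-CPT arm: Tdp1-/-;hTDP1 DT40 cells (400/well) plus compounds, incubated ≥48 hr at 37 °C. Readout CellTiter-Glo luminescence.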
KAT2A inh = blocks human GCN5L2 histone acetyltransferase; Q92830; GCN5L2 HAT assay, ThioGlo1 CoA-SH fluorescence; Potency, µM (top dose mostly 58.9 µM), for the others: top-dose activity change, negative = inhibition, usual class: inhibitors; hit rate 0.21% among 390,000; AID 504327
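Free CoA generated was detected with ThioGlo1 (50uM) fluorescence at Ex340nm/Em540nm, read immediately and after 20 min at room temperature. Enzyme, 20 nM in HEPES pH 7.5 buffer, saw compounds 15 min before adding 75uM H3(1-25) peptide and 70uM acetyl-CoA.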
VDR inh = inhibitors of human vitamin D receptor | VDR-SRC2-3 peptide fluorescence polarization, 2 h | AID 504847 | Potency, µM, inactives show max response, negative = inhibition, hits mostly inhibitors | P11473 | hit rate 0.93% among 400,000
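Fluorescence polarization assay of small-molecule disruption of VDR binding to coregulator peptide SRC2-3. Compounds and controls pin-transferred, then read after 2 h incubation at ambient room temperature.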
TDP1 cell CPT = growth inhibition of DT40 Tdp1-/-;hTDP1 cells with camptothecin (screen for TDP1 inhibitors). chicken DT40 Tdp1-/-;hTDP1 cells + 20 nM CPT, ATP luminescence, 48 h. Potency, µM (top dose mostly 46.2 µM), for inactives: at the top dose activity change, negative = growth inhibition, most hits filed as inhibitors. hit rate 12% among 420,000. AID 686979; note: nearly all actives have a fitted effect of over 55% in size
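Chicken DT40 Tdp1-/- cells complemented with human TDP1, 400 cells/well, exposed to compounds plus 20 nM camptothecin for at least 48 h at 37 C; viability read as ATP content by CellTiter-Glo luminescence.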
PLK1 PBD block = blocks phosphopeptide binding to human PLK1 polo-box domain | P53350 | Plk1 PBD binding of FITC phosphopeptide, fluorescence polarization | Potency, µM, without a hit: max response, negative = inhibition, usual class: inhibitors | hit rate 2.8% among 360,000; note: series mostly up to about 57 µM; nearly all actives have a fitted effect of over 65% in size
Target sequence (P53350 whole entry, looked up, the tested form may be a part): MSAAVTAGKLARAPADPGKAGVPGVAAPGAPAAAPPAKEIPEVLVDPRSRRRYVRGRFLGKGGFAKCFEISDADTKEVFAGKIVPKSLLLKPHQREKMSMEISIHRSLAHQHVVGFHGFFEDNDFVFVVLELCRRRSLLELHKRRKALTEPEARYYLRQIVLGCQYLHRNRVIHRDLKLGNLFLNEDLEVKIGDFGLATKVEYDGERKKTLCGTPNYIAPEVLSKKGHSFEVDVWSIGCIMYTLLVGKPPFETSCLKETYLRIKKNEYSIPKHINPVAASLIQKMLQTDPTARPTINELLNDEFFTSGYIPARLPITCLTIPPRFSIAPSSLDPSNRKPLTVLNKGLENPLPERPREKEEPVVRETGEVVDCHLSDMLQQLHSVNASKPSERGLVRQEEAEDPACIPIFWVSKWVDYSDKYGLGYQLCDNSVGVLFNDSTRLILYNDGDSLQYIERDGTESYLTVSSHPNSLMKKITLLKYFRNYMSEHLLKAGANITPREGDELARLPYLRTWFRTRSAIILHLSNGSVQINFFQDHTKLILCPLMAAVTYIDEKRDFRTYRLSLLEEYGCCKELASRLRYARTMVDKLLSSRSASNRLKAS
Starred values were filed as active, the others as inactive; ? = inconclusive; / = no result given; [ ] = dose if it differs, or a comment. Calls come from the whole dose curve; as a rule, active = well fitted curve in the direction sought with a large enough effect; inconclusive = small, poorly fitted or top-dose-only effect, or another doubt; inactive = no such curve, though single readings can be large; an effect the other way counts as inactive or inconclusive. % is set by controls: 0 for no effect and ±100 for the full control effect; potency is the fitted concentration of half-maximal effect.

SMILES	TDP1 block	DT40 TDP1 no CPT	KAT2A inh	VDR inh	TDP1 cell CPT	PLK1 PBD block
Cc1nc(Nc2nc3ccccc3o2)nc2c1CCC2	2.1%	20.6µM*	-1.5%	8.0%	?	-6.6%
Oc1ccc(C=Nc2ccc(N3CCOCC3)cc2)c(O)c1	4.2%	-20.3%	-14.6%	0.5%	-22.4%	-18.8%
N#CCn1c(CN2CCCC2)nc2ccccc2c1=O	-5.8%	-7.8%	-2.9%	3.0%	6.9%	-2.4%
CC1(C)Cc2c(c(N3CCCC3)nc3sc4c(N5CCN(CCO)CC5)ncnc4c23)CO1	8.3%	11.2µM*	-4.2%	-2.4%	16.4µM*	-1.2%
CCCCNC(=O)c1nc(C2CCN(S(=O)(=O)c3ccc(S(C)(=O)=O)cc3)CC2)oc1-c1ccccc1	/	13µM*	/	/	5.8µM*	-24.4%
O=C(NN1C(=O)/C(=C\c2cccnc2)SC1=S)C(c1ccccc1)c1ccccc1	8.2%	25.9µM*	-3.7%	1.0%	?	-26.8%
Cc1cc(SCC(=O)N/N=C/c2ccc(O)c(O)c2)nc2ccccc12	/	?	-13.5%	-14.6%	?	-11.0%
Cc1ccc2oc(-c3cccc(NC(=O)Cn4cnc5c(=O)n(C)c(=O)n(C)c54)c3)nc2c1	3.5%	/	-2.2%	/	/	/
Cc1ccc2nc3c(cc2c1)c(NC(=O)C(C)(C)C)nn3CC(C)C	/	-16.3%	-26.2%	31.6%	-21.5%	-20.8%
CCCCC(=O)NC(=S)Nc1cccc(NC(=O)CC)c1	-2.0%	-20.9%	-0.8%	-15.3%	-16.9%	-11.1%
COc1ccc(C(=O)NC(=S)N2CCOCC2)cc1[N+](=O)[O-]	4.7%	16.9%	-17.5%	17.7%	2.6%	1.9%
c1ccc(OCc2nn3c(-c4ccncc4)nnc3s2)cc1	1.0%	?	-2.7%	-11.9%	-26.9%	-0.4%
Cc1ccc(F)c(S(=O)(=O)NC(=O)C2(C)CCN2C(=O)C/C=C/c2ccccc2)c1 (stereo not given)	/	6.1%	/	/	-9.1%	-11.1%
O=C(C[C@@H]1C/C=C\CC[C@H](Cc2ccc(F)cc2)C(=O)OC[C@@H](Cc2ccccc2)NC1=O)NCCO	2.7%	?	-4.4%	-20.7%	?	-2.7%
Cc1ccc2nc(N=C(N)N)nc(C)c2c1	-5.1%	23.1µM*	-6.1%	-3.9%	?	-4.7%
COc1cc2cc(C(c3nnnn3C3CCCC3)N(C)C3CCCCC3)c(=O)[nH]c2cc1OC (stereo not given)	4.7%	25.1µM*	-7.1%	-7.1%	15.8µM*	-6.0%
Cc1ccc([N+](=O)[O-])cc1NC(=S)NC(=O)c1cccnc1	5.5%	-9.2%	-2.3%	1.4%	-1.2%	-21.3%
O=C(CCS(=O)(=O)c1ccc(F)cc1)N1CCN(c2ccccc2)CC1	7.1%	-11.6%	-1.6%	-1.6%	?	1.5%
CCn1cc(CNC(=O)c2cc(COc3ccc(F)cc3F)on2)cn1	3.7%	23.1µM*	-25.3%	11.9%	?	-10.5%
COc1cccc(CNC(=O)CCc2c(C)nc3c(c2C)c(=O)n(C)c(=O)n3C)c1	-1.2%	-21.7%	0.0%	-5.4%	14.8%	/
CCCC(=O)N1CCN(c2nnc(-c3ccccc3)c3ccccc23)CC1	/	-13.8%	-6.0%	-22.6%	-18.6%	-16.6%
COc1cccc(NC(=O)CN(C)C(=O)CSc2nc(C)cc(C)n2)c1	1.0%	13.0%	5.0%	-7.8%	-14.1%	3.4%
OC[C@@H]1CN(Cc2cccnc2)C[C@H](n2cnc3c(N4CCN(c5ccccc5)CC4)ncnc32)O1	/	16.4µM*	/	/	?	-7.7%
CCN(CC)c1ccc(/C=N/NC(=O)c2cccc(S(=O)(=O)N3CCOCC3)c2)c(O)c1	2.5%	5.8µM*	3.1%	-0.1%	4.11µM*	-4.0%
Cc1ccc(C2CN=NC23CCc2ccccc2C3=O)cc1 (stereo not given)	1.8%	25.9µM*	-4.4%	5.4%	25.9µM*	?
SMILES	TDP1 block	DT40 TDP1 no CPT	KAT2A inh	VDR inh	TDP1 cell CPT	PLK1 PBD block
CCOC(=O)C1=C(CN2CCOCC2)NC(=O)NC1c1cccc([N+](=O)[O-])c1 (stereo not given)	8.4%	6.0%	0.0%	-6.5%	7.6%	-7.6%
N#C/C(=C\c1ccccc1O)C(=O)Nc1ccccn1	/	-3.3%	0.0%	0.1%	3.8%	-13.5%
COc1ccc(N2CCN(C(=O)CN3C(=O)COc4ccc(S(=O)(=O)N5CCC(C)CC5)cc43)CC2)cc1	9.0%	/	-4.8%	11.9%	/	/
CCCC(=O)N/C(N)=N/c1nc(C)c2cc(C)ccc2n1	-5.5%	23.1µM*	-1.5%	-1.2%	18.4µM*	-5.1%
CC(=O)c1ccc(NC(=O)c2cc(S(=O)(=O)N3CCOCC3)ccc2C)cc1	1.5%	?	-9.1%	3.1%	?	-12.8%
C=CCNC(=O)c1sc(=S)n(-c2ccc(C(=O)OCC)cc2)c1N	4.4%	?	-8.0%	?	?	21.2µM*
CSc1ncc(C(=O)Nc2ccccc2C(F)(F)F)c(-c2ccccc2)n1	2.5%	-18.7%	-0.6%	6.4%	-26.2%	/
CCCN(CC(=O)Nc1ccccc1C)C(=O)CCl	5.9%	2.06µM*	-2.9%	?	2.59µM*	?
COC(=O)c1ccccc1NC(=O)CN(C)S(=O)(=O)c1ccc(OC)cc1	4.4%	?	5.3%	1.4%	?	-0.2%
COC(=O)c1ccc(C23CC4(C2)[C@H](CN(CC2CCCCC2)[C@@H]4c2ccccc2)C3c2ccccc2)cc1 (stereo not given in full)	9.9%	?	-2.8%	-15.6%	25.9µM*	2.6%
CCCCNC(=O)C1CCN(C(=O)N2CC(C)Oc3ccc(Cl)cc32)CC1 (stereo not given)	6.5%	20.6µM*	-15.1%	23.1%	?	/
O=C(Nc1ccc([N+](=O)[O-])cc1)Nc1nc(-c2ccc(Cl)s2)cs1	2.8%	3.66µM*	-4.3%	-6.7%	4.61µM*	-12.8%
O=C(NC(=S)Nc1cc([N+](=O)[O-])ccc1O)c1cccnc1	6.1%	25.9µM*	-9.4%	-11.5%	20.6µM*	?
O=c1oc(-c2ccccc2F)nc2c1cnn2-c1ccccc1	1.0%	23.1µM*	2.2%	0.7%	?	-16.0%
COc1ccc(NC(=S)NCCC(c2ccccc2)c2ccccc2)c(OC)c1	5.2%	15.8µM*	-10.4%	-10.7%	17.8µM*	-18.2%
